Among all 5,500 compounds or so, about 2,000 (36%) were called active. Another 18% or so got no clear call; they are omitted. Rule as the data show it: active = normalized growth mostly below about 0.91 (no sharp cut-off); inconclusive = no clear call, values can overlap the other calls; inactive = mostly above about 0.92. This is one part of the list.
Assay: chemical genetic growth profiling, strain panel (AID 1159580);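 also: tested at 20 µM; growth read once vehicle control cultures reached saturation at 30 °C; 1 = growth at the plate median or of vehicle wells; lower values mean less growth of the strain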
Details: growth OD

Measured: normalized growth

CCC/C=C/C=C/[C@@H]1C[C@@H](O)[C@@H](O)C(=O)[C@H]1C=O
inactive: S. cerevisiae deletion strains, locus YBR021W, strain FUR4, hits give low values 1.01 | S. cerevisiae deletion strains, locus YBR229C, strain ROT2, hits give low values 0.992 | S. cerevisiae deletion strains, locus YCL029C, strain bik1, hits give low values 0.98 | S. cerevisiae deletion strains, locus YDL035C, strain GPR1, hits give low values 1 | S. cerevisiae deletion strains, locus YDL074C, strain BRE1, hits give low values 1.01 | S. cerevisiae deletion strains, locus YDL101C, strain DUN1, hits give low values 0.994 | S. cerevisiae deletion strains, locus YDL192W, strain arf1, hits give low values 0.949 | S. cerevisiae deletion strains, locus YDR101C, strain arx1, hits give low values 0.978 | S. cerevisiae deletion strains, locus YDR162C, strain NBP2, hits give low values 0.982 | S. cerevisiae deletion strains, locus YDR318W, strain mcm21, hits give low values 0.959 | S. cerevisiae deletion strains, locus YDR388W, hits give low values 0.955 | S. cerevisiae deletion strains, locus YDR502C, strain sam2, hits give low values 0.976 | S. cerevisiae deletion strains, locus YEL061C, strain CIN8, hits give low values 0.984 | S. cerevisiae deletion strains, locus YER110C, hits give low values 0.999 | S. cerevisiae deletion strains, locus YER155C, strain BEM2, hits give low values 0.955 | S. cerevisiae deletion strains, locus YER167W, strain BCK2, hits give low values 0.976 | S. cerevisiae deletion strains, locus YGL078C, strain dbp3, hits give low values 0.94 | S. cerevisiae deletion strains, locus YGL086W, strain mad1, hits give low values 0.976 | S. cerevisiae deletion strains, locus YGL248W, strain PDE1, hits give low values 1 | S. cerevisiae deletion strains, locus YGR135W, strain pre9, hits give low values 0.988 | S. cerevisiae deletion strains, locus YGR252W, strain gcn5, hits give low values 1.16 | S. cerevisiae deletion strains, locus YHR030C, strain SLT2, hits give low values 0.978 | S. cerevisiae deletion strains, locus YHR079C, strain IRE1 (second series), hits give low values 0.981 | S. cerevisiae deletion strains, locus YHR094C, strain hxt1, hits give low values 0.97 | S. cerevisiae deletion strains, locus YHR129C, strain ARP1, hits give low values 0.99 | S. cerevisiae deletion strains, locus YHR200W, strain rpn10, hits give low values 0.972 | S. cerevisiae deletion strains, locus YIL066C, strain RNR3, hits give low values 0.971 | S. cerevisiae deletion strains, locus YIL073C, strain SPO22, hits give low values 1.03 | S. cerevisiae deletion strains, locus YIR030C, strain dcg1, hits give low values 0.975 | S. cerevisiae deletion strains, locus YJL095W, strain BCK1, hits give low values 1.03 | S. cerevisiae deletion strains, locus YJL134W, strain LCB3, hits give low values 0.947 | S. cerevisiae deletion strains, locus YJL168C, strain set2, hits give low values 0.973 | S. cerevisiae deletion strains, locus YJL187C, strain SWE1 (second series), hits give low values 1.03 | S. cerevisiae deletion strains, locus YJR043C, strain POL32, hits give low values 0.99 | S. cerevisiae deletion strains, locus YJR075W, strain HOC1, hits give low values 0.977 | S. cerevisiae deletion strains, locus YKL190W, strain CNB1, hits give low values 0.964 | S. cerevisiae deletion strains, locus YKR001C, strain vps1, hits give low values 0.901 | S. cerevisiae deletion strains, locus YLR058C, strain SHM2, hits give low values 0.99 | S. cerevisiae deletion strains, locus YLR102C, strain apc9, hits give low values 0.983 | S. cerevisiae deletion strains, locus YLR330W, strain CHS5, hits give low values 0.946 | S. cerevisiae deletion strains, locus YLR342W, strain FKS1 (second series), hits give low values 0.948 | S. cerevisiae deletion strains, locus YLR371W, strain rom2, hits give low values 0.978 | S. cerevisiae deletion strains, locus YLR418C, strain cdc73, hits give low values 0.999 | S. cerevisiae deletion strains, locus YML016C, strain PPZ1, hits give low values 0.986 | S. cerevisiae deletion strains, locus YML032C, strain rad52, hits give low values 0.954 | S. cerevisiae deletion strains, locus YML124C, strain tub3, hits give low values 0.991 | S. cerevisiae deletion strains, locus YMR078C, strain ctf18, hits give low values 0.973 | S. cerevisiae deletion strains, locus YMR223W, strain ubp8, hits give low values 0.929 | S. cerevisiae deletion strains, locus YMR263W, strain SAP30, hits give low values 0.992 | S. cerevisiae deletion strains, locus YMR307W, strain GAS1, hits give low values 1.04 | S. cerevisiae deletion strains, locus YNL067W, strain RPL9B, hits give low values 0.986 | S. cerevisiae deletion strains, locus YNL153C, strain GIM3, hits give low values 1.01 | S. cerevisiae deletion strains, locus YNL233W, strain BNI4, hits give low values 0.973 | S. cerevisiae deletion strains, locus YNL307C, strain MCK1, hits give low values 0.954 | S. cerevisiae deletion strains, locus YNL322C, strain KRE1, hits give low values 0.984 | S. cerevisiae deletion strains, locus YOL012C, strain htz1 0.336 | S. cerevisiae deletion strains, locus YOL147C, strain pex11, hits give low values 0.986 | S. cerevisiae deletion strains, locus YOR061W, strain CKA2, hits give low values 0.986 | S. cerevisiae deletion strains, locus YOR069W, strain VPS5, hits give low values 0.979 | S. cerevisiae deletion strains, locus YOR136W, strain idh2, hits give low values 0.996 | S. cerevisiae deletion strains, locus YOR144C, strain elg1, hits give low values 0.982 | S. cerevisiae deletion strains, locus YOR184W, strain ser1, hits give low values 0.938 | S. cerevisiae deletion strains, locus YOR316C, strain cot1, hits give low values 0.979 | S. cerevisiae deletion strains, locus YPR119W, strain clb2, hits give low values 0.971 | S. cerevisiae deletion strains, locus YPR163C, strain tif3, hits give low values 0.983 | S. cerevisiae deletion strains, locus YPR167C, strain met16, hits give low values 0.979 | S. cerevisiae deletion strains, strain wtn01, hits give low values 0.973 | S. cerevisiae strains, strain wild type, hits give low values 0.971
active: S. cerevisiae deletion strains, locus YDL185W, strain tfp1, hits give low values 0.0596 | S. cerevisiae deletion strains, locus YIL125W, strain kgd1, hits give low values 0.853 | S. cerevisiae deletion strains, locus YKL009W, strain mrt4, hits give low values 0.76 | S. cerevisiae deletion strains, locus YKL068W, hits give low values 0.928 | S. cerevisiae deletion strains, locus YKL085W, strain MDH1 (second series), hits give low values 0.88 | S. cerevisiae deletion strains, locus YKL085W, strain MDH1, hits give low values 0.88 | S. cerevisiae deletion strains, locus YLR039C, strain RIC1, hits give low values 0.496 | S. cerevisiae deletion strains, locus YLR262C, strain YPT6, hits give low values 0.504 | S. cerevisiae deletion strains, locus YLR268W, strain sec22, hits give low values 0.829 | S. cerevisiae deletion strains, locus YNL250W, strain rad50, hits give low values 0.821 | S. cerevisiae deletion strains, locus YNL271C, strain bni1, hits give low values 0.732 | S. cerevisiae deletion strains, locus YNL298W, strain CLA4, hits give low values 0.901 | S. cerevisiae deletion strains, locus YNR052C, strain pop2, hits give low values 0.907 | S. cerevisiae deletion strains, locus YOL006C, strain TOP1, hits give low values 0.52 | S. cerevisiae deletion strains, locus YPR141C, strain kar3, hits give low values 0.804

— PubChem BioAssay AID1159580 (chemical genetic matrix, 2015)
